Source: PubChem BioAssay AID1456 (Vanderbilt High Throughput Screening Facility, 2008)
About 4,100 (2.2%) of roughly 190,000 compounds were called active.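 Rule for the calls: active = thallium flux slope and its plate-corrected score both differing from the plate sample mean at a set confidence after two filtering rounds, in either direction; inactive = the rest.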 Many of the other results were omitted from the sample, so actives are more common in it than they were.

Biological target: Solute carrier family 12 member 5 (Homo sapiens) (UniProt Q9H2X9)
Sequence (Q9H2X9 whole entry, looked up): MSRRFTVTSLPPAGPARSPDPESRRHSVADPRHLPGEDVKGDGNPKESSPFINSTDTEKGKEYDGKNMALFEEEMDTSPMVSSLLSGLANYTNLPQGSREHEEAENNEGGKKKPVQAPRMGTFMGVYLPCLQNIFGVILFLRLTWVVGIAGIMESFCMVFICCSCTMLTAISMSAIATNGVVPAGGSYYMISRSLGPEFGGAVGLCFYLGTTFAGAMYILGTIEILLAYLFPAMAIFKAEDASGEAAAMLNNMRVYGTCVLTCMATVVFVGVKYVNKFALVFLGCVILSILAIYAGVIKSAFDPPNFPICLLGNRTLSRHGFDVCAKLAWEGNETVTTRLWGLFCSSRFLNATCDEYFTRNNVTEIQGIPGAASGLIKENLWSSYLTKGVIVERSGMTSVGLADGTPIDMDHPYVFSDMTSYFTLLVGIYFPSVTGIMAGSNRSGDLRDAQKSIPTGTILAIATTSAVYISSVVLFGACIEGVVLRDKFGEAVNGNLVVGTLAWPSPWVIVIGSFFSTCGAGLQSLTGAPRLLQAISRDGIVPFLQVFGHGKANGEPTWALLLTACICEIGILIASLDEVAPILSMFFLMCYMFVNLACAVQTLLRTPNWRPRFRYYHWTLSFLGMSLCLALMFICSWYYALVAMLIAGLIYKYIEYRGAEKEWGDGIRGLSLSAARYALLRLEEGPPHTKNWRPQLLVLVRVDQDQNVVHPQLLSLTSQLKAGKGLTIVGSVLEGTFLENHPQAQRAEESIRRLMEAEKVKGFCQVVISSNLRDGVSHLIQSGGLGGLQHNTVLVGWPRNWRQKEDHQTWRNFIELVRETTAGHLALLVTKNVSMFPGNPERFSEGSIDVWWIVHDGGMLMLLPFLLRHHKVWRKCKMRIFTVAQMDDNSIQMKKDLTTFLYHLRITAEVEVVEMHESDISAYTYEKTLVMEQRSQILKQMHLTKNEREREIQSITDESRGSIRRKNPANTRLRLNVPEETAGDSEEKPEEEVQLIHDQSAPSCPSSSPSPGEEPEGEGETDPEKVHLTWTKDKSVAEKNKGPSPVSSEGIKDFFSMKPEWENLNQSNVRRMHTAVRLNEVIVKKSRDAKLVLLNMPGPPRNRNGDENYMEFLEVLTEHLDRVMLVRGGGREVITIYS
Assay: KCC2 cotransporter modulators, thallium flux, primary screen, cell-based, HEK293 KCC2, FluoZin-2 fluorescence, MLSMR (AID 1456);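 note: slope of fluorescence scaled to starting intensity during 10 to 20 s after thallium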
Details: KCC2 cells, thallium flux FluoZin-2 fluorescence; at 10 µM

| SMILES | B-score of Tl+ flux slope (higher = more flux/activation; lower = inhibition) |
| --- | --- |
| CN(C)S(=O)(=O)c1cccc(NC(=S)NCc2ccc3c(c2)OCO3)c1 | -0.00969 (inactive) |
| CC(=O)c1ccc(S(=O)(=O)Nc2ccc(C(=O)NCC(c3ccccc3)N(C)C)cc2)cc1 (configuration not stated) | 0.133 (inactive) |
| [O-][N+]12CCCCC1CCCC2CO (configuration not stated) | -0.0478 (inactive) |
| O=S(=O)(NCCc1csc(-c2ccccc2)n1)c1cccnc1 | -0.711 (inactive) |
| Cn1c(C(=O)NCCc2ccsc2)cc2c(=O)n(C)c3ccccc3c21 | -3.14 (active) |
| COc1ccc(C(=O)NNc2cc(C)nc(NNC(=O)c3ccc(OC)cc3)n2)cc1 | -0.94 (inactive) |
| CC1CCN(Cc2nc(-c3ccc(Cl)cc3)no2)CC1 | -0.00541 (inactive) |
| Fc1cc(F)c2nc(Nc3nc4c(F)cccc4s3)sc2c1 | 69.3 (active) |
| CC1=CC(C)(C)NC(=S)N1NC(=O)c1ccccc1Cl | 1.28 (inactive) |
| COc1cc(OC)cc(C(=O)NC(=S)N2CCN(c3ccc(C(F)(F)F)cc3[N+](=O)[O-])CC2)c1 | 6.75 (active) |
| CCCc1nc2c(c(=O)c3ccccc3n2C)c(=O)n1-c1cc(C)cc(C)c1 | -2.43 (inactive) |
| CC(C)c1nc(SCC(=O)NC(=O)NC(C)(C)C)n[nH]1 | -0.671 (inactive) |
| COc1ccc(CCNC(=O)c2ccco2)cc1 | 0.796 (inactive) |
| COC(=O)c1sccc1NC(=O)c1cc(OC)c(OC)c(OC)c1 | -5.91 (active) |
| COc1ccc2[nH]c3ccc(OC)cc3c2c1 | 0.0914 (inactive) |
| CC1CCN(c2c(NCc3ccc(C(=O)NCc4ccccc4)cc3)c(=O)c2=O)CC1 | -1.1 (inactive) |
| CC(C)(C)c1ccc(C(=O)NCC(=O)OCN2C(=O)c3ccccc3C2=O)cc1 | 2.84 (active) |
| CC(C)(C)c1ccc(CCC2OCC(CN3CCOCC3)O2)cc1 (configuration not stated) | 0.742 (inactive) |
| CCOCC(=O)Nc1ncc(S(=O)(=O)c2ccc([N+](=O)[O-])cc2)s1 | -0.205 (inactive) |
| Clc1cccc(N=C2NN=C(c3ccc4c(c3)OCCO4)CS2)c1 | 1.95 (inactive) |
| Cc1cccc(N2CCN(Cc3nc(C4CC4)no3)CC2)n1 | -0.346 (inactive) |
| COC(=O)c1ccc(COc2cc([N+](=O)[O-])cc3cccnc23)cc1 | 0.95 (inactive) |
| C=CCNC(=S)NNC(=O)c1ccc(Br)o1 | 0.645 (inactive) |
| C=CCNC(=O)CSc1nc2scc(-c3ccco3)c2c(=O)n1CC=C | -0.677 (inactive) |
| CCOC(=O)c1c(NC(=S)Nc2ccccc2C)sc2c1CCC2 | -0.787 (inactive) |

| SMILES | B-score of Tl+ flux slope (higher = more flux/activation; lower = inhibition) |
| --- | --- |
| COc1ccc(C2CC(c3ccc(Cl)cc3Cl)Nc3nc(N)nn32)cc1OC (configuration not stated) | 1.07 (inactive) |
| O=C(CN1C(=O)COc2ccccc21)Nc1ccc(F)cc1 | 0.048 (inactive) |
| Cc1ccccc1NC(=S)NNC(=O)c1cccc(Br)c1 | 11.3 (active) |
| CCc1c(SCCC(=O)O)nc2ccccc2c1C | 3.44 (active) |
| CCOC(=O)C1=C(NC(=S)NC(=O)c2ccccc2)c2ccccc2CC1(C)C | 3.94 (active) |
| Cc1nnsc1C(=O)NCc1c(F)cccc1Cl | 0.221 (inactive) |
| O=C(CSc1nnc(SCc2ccc(F)cc2)s1)Nc1ccc(C(=O)O)cc1 | -2.12 (inactive) |
| NC(=O)NC(=O)CSc1nc2cc([N+](=O)[O-])ccc2n1-c1cccc(C(F)(F)F)c1 | 6.95 (active) |
| COc1ccc(-c2nc(CS(=O)CC(=O)NCc3ccccn3)c(C)o2)cc1 (configuration not stated) | 1.46 (inactive) |
| Cc1ccc(CN2CCN(Cc3ccc4ncccc4c3)CC2CCO)cc1 (configuration not stated) | -0.182 (inactive) |
| O=C(NNC(=S)NC(=O)c1cn(-c2ccccc2)nc1-c1ccccc1)c1ccncc1 | 8.65 (active) |
| CC(C)(C)C(=O)NNC(=O)c1ccc(Oc2cc(Cl)cc(Cl)c2)o1 | 4.1 (inactive) |
| O=C(Cn1nnc(-c2ccccc2)n1)NCc1ccc2c(c1)OCO2 | -1.86 (inactive) |
| Cc1nnc(SCC(=O)N2CCc3ccccc3C2)s1 | 0.173 (inactive) |
| Cc1nnc(SCC(=O)N2CCc3ccccc32)n1-c1ccccc1 | 0.58 (inactive) |
| COc1ccc(OC)c(-n2c(-c3ccn[nH]3)n[nH]c2=S)c1 | -0.678 (inactive) |
| COc1ccc(CC2(CO)CCN(Cc3cnn(C)c3)CC2)cc1 | 0.00537 (inactive) |
| Fc1ccc(NC(=S)N2CCc3[nH]c4ccccc4c3C2)cc1 | -0.241 (inactive) |
| CCC1(C)Cc2c(sc3nc4n(c(=O)c23)CCCS4)CO1 (configuration not stated) | -0.0542 (inactive) |
| CCOC(=O)C1CCCN(C(=O)C2CCN(c3nnc(-n4cccc4)s3)CC2)C1 (configuration not stated) | -0.42 (inactive) |
| Cc1ccc(S(=O)(=O)N2CCN(C(=O)COC(=O)c3c(C)noc3C)CC2)c(C)c1 | 0.177 (inactive) |
| Nc1scc[n+]1Cc1cccc2cccnc12 | -0.326 (inactive) |
| CC(C)Oc1ccc(CCC(=O)NNC(=S)NCc2ccccc2)cc1 | -1.38 (inactive) |
| O=C(COC(=O)c1ccccc1SCC(=O)NC1CCCCC1)NC1CCCCC1 | 0.427 (inactive) |
| COc1cc(OC)cc(C(=O)NCCSCc2ccco2)c1 | 2.23 (active) |

| SMILES | B-score of Tl+ flux slope (higher = more flux/activation; lower = inhibition) |
| --- | --- |
| CCOC(=O)c1cnc(COc2ccccc2Cl)[nH]c1=O | 1.26 (inactive) |
| Cc1cc2[nH]ncc2cc1NC(=S)NC(=O)c1ccccc1 | 0.179 (inactive) |
| Cc1nc(=O)c(-c2ccccc2)c(C)n1-c1ccc(Br)cc1 | -0.435 (inactive) |
| Cc1onc(-c2ccccc2)c1C(=O)NNC(=S)NC(=O)c1ccc(F)cc1 | 8.51 (active) |
| O=C(NCc1cccnc1)C(=O)Nc1nc(-c2ccccc2)cs1 | -0.384 (inactive) |
| Cc1cc(C(=O)N/N=C/c2ccc(N3CCOCC3)cc2)c(C)o1 | -0.588 (inactive) |
| O=C(c1ccc(OC2CCN(C(=O)c3cccnc3)CC2)cc1)N1CCCCCC1 | 0.182 (inactive) |
| O=C(NNC(=O)c1csc(-c2cccnc2)n1)Nc1ccc(Cl)cc1 | -0.334 (inactive) |
| COc1ccc(OC)c(S(=O)(=O)Nc2ccccc2F)c1 | 1.79 (inactive) |
| CCOC(=O)C1=C(N)N2C(=O)C(C)SC2=C(C(=O)OCC)C1c1cc(OC)c(OC)c(OC)c1 (configuration not stated) | -0.308 (inactive) |
| O=C(NCc1ccco1)C1CCCN(S(=O)(=O)c2ccccc2)C1 (configuration not stated) | -0.4 (inactive) |
| O=C(Nc1ccccc1)Nc1nc2ccccc2s1 | 0.018 (inactive) |
| OC(c1ccccc1)C(CN1CCOCC1)c1ccccc1 (configuration not stated) | 0.0146 (inactive) |
| c1ccc2c(c1)OCC(c1nn3cnnc3s1)O2 (configuration not stated) | -0.604 (inactive) |
| Cc1cc(C)nc(Nc2n[nH]c(-c3ccccc3N)n2)n1 | 0.274 (inactive) |
| O=c1c2ccccc2[nH]c(=S)n1CCN1CCC(=C(c2ccc(F)cc2)c2ccc(F)cc2)CC1 | 8.36 (active) |
| COCc1cc(=O)oc2cc(NS(=O)(=O)c3ccc(C)cc3)ccc12 | 0.0356 (inactive) |
| CCC(=O)N1c2ccccc2NC2=C(C(=O)CCC2)C1c1ccco1 (configuration not stated) | 1.12 (inactive) |
| CC(=O)Oc1ccccc1C(=O)Nc1ncc([N+](=O)[O-])s1 | -3 (active) |
| Cn1cnc(S(=O)(=O)Nc2ccc3c(c2)OCCO3)c1 | 1.1 (inactive) |
| C=CCn1c(SCc2csc(C)n2)nc2scc(-c3ccc(C)o3)c2c1=O | 0.11 (inactive) |
| O=C(Nc1ccncc1)c1ccccc1[N+](=O)[O-] | 1.37 (inactive) |
| CCOC(=O)c1cn(CC)c2cc(F)c(F)cc2c1=O | -0.139 (inactive) |
| O=C(NNS(=O)(=O)c1ccccc1)c1cnn(-c2ccc(Cl)cc2)c1C(F)(F)F | 0.887 (inactive) |
| Cc1ccc(N=Nc2c(C)[nH]n(-c3ccccc3)c2=O)cc1 | 3.14 (inactive) |

| SMILES | B-score of Tl+ flux slope (higher = more flux/activation; lower = inhibition) |
| --- | --- |
| COc1ccc(CNC(=O)C(Cc2ccccc2)n2cccc2)cc1 (configuration not stated) | -2.15 (inactive) |
| Cc1ccc(C)c(NC(=O)C(OC(=O)c2ccc(C)s2)c2ccccc2)c1 (configuration not stated) | 0.676 (inactive) |
| O=C(Oc1cccnc1)c1cc2ccccc2oc1=O | 0.0371 (inactive) |
| COc1ccc(-n2c(=S)[nH]c3sc4c(c3c2=O)CCc2ccccc2-4)cc1 | 11.6 (active) |
| Oc1ccc2ccccc2c1N=Nc1nccs1 | 111 (active) |
| CN(C)c1ccc(C=C2C(=O)OC3(CCCC3)OC2=O)cc1 | -0.977 (inactive) |
| COc1cc(SC#N)ccc1N=Cc1c(C)[nH]n(-c2ccc(C)cc2)c1=O | 0.0406 (inactive) |
| O=C(COC(=O)CNC(=O)c1ccco1)Nc1ccc(F)cc1 | 0.652 (inactive) |
| COc1ccc(Cn2c(O)c(/C=C3/C=CC=N3)c(=O)[nH]c2=O)cc1 | -0.723 (inactive) |
| COCCNc1nc(-n2nc(C)cc2C)nc2sc3c(c12)CCCC3 | -4.01 (active) |
| O=C(Nc1ccc(N2CCN(C(=O)c3ccccc3)CC2)c(Cl)c1)c1cccnc1 | 1.08 (inactive) |
| CCOC(=O)C1Sc2[nH]c(=O)sc2C(c2ccc(Cl)cc2)C1C(=O)OCC (configuration not stated) | -3.93 (active) |
| CCn1c(SCC(=O)N/N=C/c2ccccc2OCC(=O)O)nnc1-c1ccc(C(C)(C)C)cc1 | -0.932 (inactive) |
| Cc1ccccc1Nc1c(-c2ccccc2)nc2ncccn12 | -0.0089 (inactive) |
| Cc1ccc(S(=O)(=O)NC2(C(F)(F)F)NC(=O)N(CCc3ccccc3)C2=O)cc1 (configuration not stated) | -0.615 (inactive) |
| CC(C)c1ccc(NC(=S)NNc2ccc(Cl)c(C(=O)O)c2)cc1 | 0.393 (inactive) |
| Cn1c(=O)c2c(ncn2CCc2ccccc2)n(C)c1=O | -0.25 (inactive) |
| CC(=O)Nc1cccc(C(=O)Nc2nc(C)cs2)c1 | -0.0712 (inactive) |
| CC(C)CNC(=O)COC(=O)/C=C/c1ccco1 | 0.238 (inactive) |
| Cc1ccccc1N/N=C/c1ccc(N2CCOCC2)cc1 | 3.06 (active) |
| Cc1cc(C)n(CC(C)NCc2c(C(=O)N3CCOCC3)nc3c(C)cccn23)n1 (configuration not stated) | 0.104 (inactive) |
| S=c1[nH]nc(Nc2ccccc2)s1 | -8.06 (active) |
